Publication PMC4336329 (PLoS ONE, 2015)
Screen size: about 310,000 compounds; about 14,000 (4.5%) showed an effect of 50% or more. Effects have a minus sign here. For the sample, strong results were picked, then their nearest neighbours and some compounds at random.

biological target: human ether-à-go-go-related gene (hERG) potassium channel (human, UniProt Q12809); assay: primary screen, population patch clamp on CHO cells stably expressing hERG; higher = less effect of the substance
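Also: peak tail current of the secondary pulse compared with the same well before compound.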

Chain of human ether-à-go-go-related gene (hERG) potassium channel (Q12809 whole entry, looked up): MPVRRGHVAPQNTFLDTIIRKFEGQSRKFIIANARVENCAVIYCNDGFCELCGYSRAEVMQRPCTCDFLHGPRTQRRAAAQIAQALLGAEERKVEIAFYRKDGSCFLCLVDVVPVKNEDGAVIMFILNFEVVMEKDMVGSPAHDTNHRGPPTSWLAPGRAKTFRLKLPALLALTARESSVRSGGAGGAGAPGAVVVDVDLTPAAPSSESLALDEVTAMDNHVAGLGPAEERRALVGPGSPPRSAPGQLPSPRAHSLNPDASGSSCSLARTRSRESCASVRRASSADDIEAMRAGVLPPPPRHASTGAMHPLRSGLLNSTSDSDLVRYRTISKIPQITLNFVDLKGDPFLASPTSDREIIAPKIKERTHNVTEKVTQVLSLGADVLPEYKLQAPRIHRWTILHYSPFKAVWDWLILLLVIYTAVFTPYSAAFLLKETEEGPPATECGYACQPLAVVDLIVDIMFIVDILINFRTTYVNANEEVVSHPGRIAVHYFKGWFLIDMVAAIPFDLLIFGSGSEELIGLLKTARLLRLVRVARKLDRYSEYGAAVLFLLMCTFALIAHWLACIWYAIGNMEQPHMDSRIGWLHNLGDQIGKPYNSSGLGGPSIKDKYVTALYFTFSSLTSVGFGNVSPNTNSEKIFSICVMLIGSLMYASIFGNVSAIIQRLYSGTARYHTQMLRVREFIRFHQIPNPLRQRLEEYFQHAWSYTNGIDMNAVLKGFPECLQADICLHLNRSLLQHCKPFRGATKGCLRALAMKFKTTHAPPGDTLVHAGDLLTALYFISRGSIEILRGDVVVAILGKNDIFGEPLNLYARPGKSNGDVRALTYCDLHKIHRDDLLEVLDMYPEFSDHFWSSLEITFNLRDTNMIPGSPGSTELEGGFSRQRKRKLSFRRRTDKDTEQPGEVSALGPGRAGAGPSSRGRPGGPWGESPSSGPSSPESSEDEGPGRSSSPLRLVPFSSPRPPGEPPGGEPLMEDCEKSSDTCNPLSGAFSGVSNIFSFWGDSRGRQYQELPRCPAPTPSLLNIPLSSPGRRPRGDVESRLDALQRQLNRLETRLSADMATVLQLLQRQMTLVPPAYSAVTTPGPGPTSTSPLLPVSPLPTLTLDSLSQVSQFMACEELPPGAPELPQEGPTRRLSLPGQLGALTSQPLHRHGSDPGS

Structure (SMILES)	hERG current change (%, negative = inhibition) at 10uM
CCOC(=O)c1cc(CC)sc1NC(=O)Cc1ccccc1	25.9%
COc1ccc(OC)c(C2(O)CSC(=Nc3cccnc3)N2Cc2ccco2)c1 (stereo not shown)	-16.3%
CC1(C)CC(=O)C2=C(C1)OC(N)=C(C#N)C21CCN(C(=O)OCc2ccccc2)CC1	-2.49%
Cc1cc(C)cc(N(C(=O)Cc2cccs2)C(C(=O)NC2CCCC2)c2ccc(C)o2)c1 (stereo not shown)	2.77%
N#CCCS(=O)(=O)c1nnnn1-c1ccccc1	-18.7%
C=CCNC(=O)C1CCN(S(C)(=O)=O)CC1	-0.873%
CC(=O)N1CCc2c(sc(NC(=O)C3CCN(S(=O)(=O)c4cccs4)CC3)c2C(N)=O)C1	-29.4%
O=[N+]([O-])c1ccc(N2CCSCC2)cc1	-10.4%
Cc1cc(C(=O)N2CCc3c([nH]c4ccccc34)C2c2c(F)cccc2Cl)no1 (stereo not shown)	5.46%
O=C(CSc1ccc2nnc(-c3cccnc3)n2n1)NCc1ccc2c(c1)OCO2	-53.3%
CCC1CCCCN1C(=O)c1cc2c(=O)n3cccc(C)c3nc2s1 (stereo not shown)	4.01%
O=C(c1ccc(F)c(F)c1)N1CCC2(CC1)NCCc1[nH]cnc12	10.3%
Cc1ccc(S(=O)(=O)NC2=NCN(CCOC(=O)c3ccc([N+](=O)[O-])cc3)CN2)cc1	12.7%
Cc1nn2c(COc3ccc(NC(=O)c4ccccc4)cc3)nnc2c2ccccc12	4.38%
COC(=O)c1ccc(NC(=O)CN2CCN(S(=O)(=O)c3ccc(Br)cc3)CC2)cc1	-31.4%
CCc1nnc(NS(=O)(=O)c2ccc(N=Cc3c(C)[nH]n(-c4cccc(Cl)c4)c3=O)cc2)s1	10.4%
Cc1ccc(S(=O)(=O)N(CC(=O)Nc2cccnc2)c2cccc([N+](=O)[O-])c2)cc1	-56.6%
Cn1c(CSCc2ccc(Cl)cc2)nnc1SCC(=O)Nc1nc2ccccc2s1	9.45%
Cc1ccc(N2C(=O)C3CC(c4ccccc4)=C4C5C=CC(C6C(=O)N(c7ccc(C)cc7C)C(=O)C56)C4C3C2=O)c(C)c1 (stereo not shown)	7.82%
COc1ccc2nc(NC(=O)CSc3nnc4n3C(C)(C)Cc3ccccc3-4)sc2c1	0.248%
COc1ccc(C)cc1NC(=O)CCN1CCN(C/C=C/c2ccccc2)CC1	-77.1%
CCOc1ccccc1NC(=O)C(NCC1CCCCC1)c1ccccc1 (stereo not shown)	16.9%
O=S(=O)(c1ccc(SCCO)nc1)N1CCOCC1	-2%

Structure (SMILES)	hERG current change (%, negative = inhibition) at 10uM
COc1cc(C2=NOC(C(=O)NC3CCCCC3)C2)cc(OC)c1OC (stereo not shown)	-8.08%
COc1ccc(Nc2nc(NCCO)nc(N3CCCC3)n2)cc1	-38.3%
CC(C)Nc1nc(SC(C)C(=O)Nc2ccccc2)nc(N(C)C)n1 (stereo not shown)	-51.4%
NS(=O)(=O)c1ccc(CNS(=O)(=O)c2ccc3ccccc3c2)cc1	1.74%
CCCCCCN1C=C/C(=C\C=C(C#N)C#N)c2ccccc21	-37.4%
O=S(=O)(c1ccc(Cl)cc1)c1nc(-c2ccco2)oc1N1CCCCC1	-7.91%
Cn1c(CN2CCCCC2)nc2cc(NC(=O)c3cccc(Br)c3)ccc21	-63.3%
O=C(CN(C1CCCCC1)S(=O)(=O)c1ccccc1)N1CCCC1	-59.3%
CCOC(=O)c1[nH]c2ccc(F)cc2c1NC(=O)CN1CCN(C/C=C/c2ccccc2)CC1	-80.7%
Cc1cccc2[nH]c3c(N4CCN(C(=O)c5ccco5)CC4)ncnc3c12	-27%
Cc1ccc(CNC(=O)c2ccccc2NS(=O)(=O)c2ccc(Cl)nc2)cc1	12.6%
O=C(C[n+]1cnn(CC(=O)c2ccc(Cl)cc2Cl)c1)c1ccc([N+](=O)[O-])cc1.[Br-]	-73.3%
c1csc(Cn2c(-c3cccs3)nc3ccccc32)c1	-68.6%
O=C(/C=C/c1ccc(OCCCF)cc1)N1CCN(Cc2ccccc2)CC1	-65.6%
O=C(c1ccc(Cl)cc1)C1CCCN(Cc2ccc3nonc3c2)C1 (stereo not shown)	-34.9%
Cc1oc(-c2ccc(Cl)cc2)nc1CN1CCCC(C(=O)NCCCN2CCOCC2)C1 (stereo not shown)	-19.4%
CCOC(=O)N1CCN(c2nnnn2-c2ccccc2)CC1	-0.913%
Cc1nc2ccccc2c(=O)n1-c1ccc(NS(=O)(=O)c2cc(F)ccc2F)cc1	-11.7%
O=C(Nc1cccc(Cl)c1Cl)c1ccccc1OCC(=O)N1CCOCC1	-13.5%
O=C(O)/C(=C\c1ccccc1)c1ccccc1	-0.424%
CCCn1c(NC(=O)c2ccccc2Br)nc2ccccc21	16.2%
CC(C)Oc1ccc(S(=O)(=O)N2CCOCC2)cc1NC(=O)c1cc([N+](=O)[O-])ccc1N1CCOCC1	-45.7%
CCCc1cc(=O)oc2c3c(cc(OCC(=O)NCCN4CCOCC4)c12)OC(C)(C)CC3	-18.3%

Structure (SMILES)	hERG current change (%, negative = inhibition) at 10uM
COc1ccc(Nc2cc(C(=O)NCc3ccccn3)c3ccccc3n2)c(OC)c1	8.79%
Cc1ccc(NC(=O)CN(C)Cc2ccc(Cl)cc2)cc1	-8.48%
CC(CN1CCCCC1)OC(=O)C(C)(c1ccccc1)c1ccccc1.Cl (stereo not shown)	-52.3%
CCC(C)NC(=O)CN(c1ccc(Cl)c(Cl)c1)S(C)(=O)=O (stereo not shown)	3.62%
Cn1cc(CN2CCC(CO)CC2)c(-c2ccc(Oc3ccccc3)cc2)n1	-67.5%
Nc1ccc2c(c1)COC2=O	4.55%
O=C(CSC1CS(=O)(=O)c2cc([N+](=O)[O-])ccc21)NNC(=O)c1ccc(Cl)cc1 (stereo not shown)	-74%
O=C(O)c1ccc(NC(=S)NC(=O)C(c2ccccc2)c2ccccc2)cc1	-6.52%
C#CCOCCOCCOCCNc1nc(N2CCN(C(=O)[C@H](CCC(=O)O)n3cc(C(N)CO)nn3)CC2)nc(N2CCN(C(=O)[C@H](Cc3ccc(O)cc3)n3cc(C(N)[C@H](C)CC)nn3)CC2)n1.Cl (stereo partly shown)	9.89%
COc1ccc(NC(=O)Cn2nnc(C(=O)NCc3ccc4c(c3)OCO4)c2N)cc1	18.4%
CC(NC(=O)C(=O)NCc1cccs1)c1ccccc1 (stereo not shown)	16.9%
O=C(NCc1ccncc1)C(=O)NCC1OCCCN1S(=O)(=O)c1cc(F)ccc1F (stereo not shown)	4.86%
COc1ccc(CNC(=O)CN2CCN(c3ccc(F)cc3)CC2)cc1	-39.1%
FC(F)(F)C1=CC(c2ccc(Cl)cc2)=NCCN1	-16.1%
CCOC(=O)c1ccc(NC(=S)N(CCCN2CCCCCC2)Cc2ccco2)cc1	-73.7%
Cc1ccc(-c2noc(CCC(=O)Nc3ccc4c(c3)OCO4)n2)cc1	3.68%
COc1ccccc1NC(=O)C[n+]1ccccc1C.[Cl-]	15.3%
COc1ccc(CNC(=O)C(=O)NCC2OCCN2S(=O)(=O)c2ccc(F)cc2)cc1 (stereo not shown)	-3.41%
CCC(CC)NC(=O)C1CCN(S(=O)(=O)c2cccs2)CC1	1.92%
COc1cccc(NC(=O)CCNS(=O)(=O)c2ccc3c(c2)CC(C)N3C(=O)C2CC2)c1 (stereo not shown)	-5.18%
COC(=O)c1cc(Cl)c(NC(=O)/C=C/c2ccc(Cl)cc2Cl)cc1OC	-10.9%
COc1ccc(/C=C/C(=O)NCCNC(=O)c2ccccc2)cc1OC	-8.61%
O=C(CCC1N=C2c3ccccc3N=C(SCc3ccccc3Cl)N2C1=O)NCc1ccco1 (stereo not shown)	-32.4%

Structure (SMILES)	hERG current change (%, negative = inhibition) at 10uM
c1ccc2c(c1)OCC(CNc1ncnc3sccc13)O2 (stereo not shown)	-20.9%
CC(NC(=O)c1ccc(N(C)C)c([N+](=O)[O-])c1)c1ccc(-n2ccnc2)cc1 (stereo not shown)	-62.9%
O=C(CCn1nc(-c2ccccc2)ccc1=O)N1CCN(c2ccccn2)CC1	-53.1%
O=[N+]([O-])c1ccc(N/N=C2/CCCCC2c2ccccn2)c([N+](=O)[O-])c1 (stereo not shown)	-56.3%
COc1ccc(C(=O)Cn2c(C(=O)/C=C/c3ccccc3)nc3ccccc32)cc1	-16.4%
COc1ccc(C2NC(=O)NC(C)=C2C(=O)OCC2CCCCC2)cc1OC (stereo not shown)	-2.11%
COc1ccc(CCNCc2ccsc2)cc1OC	1.86%
COc1ccc(CCNC(=O)C2CCCCC2C(=O)O)cc1OC (stereo not shown)	-2.9%
O=C(CCC1CCN(Cc2ccc(Cl)cc2)CC1)NC1CC1	-65.9%
O=c1cc(C(F)(F)F)nc(SCc2cccc3ccccc23)[nH]1	24%
CCN(CC)S(=O)(=O)c1ccc(N2CCN(C)CC2)c(NC(=O)COc2ccc(F)cc2Cl)c1	-59%
COc1ccc(NS(=O)(=O)c2cc(NC(=O)c3ccc(=O)[nH]n3)ccc2N2CCOCC2)cc1	-23.2%
CCCNc1c(NS(=O)(=O)c2cccc(C#N)c2)c(=O)oc2ccccc12	-58.7%
CCCCNC(=O)C(CC)(ONc1ccccc1C(F)(F)F)c1ccccc1 (stereo not shown)	6.19%
O=C1N=C(N2CCN(c3ccccc3)CC2)S/C1=C/c1cccs1	-49.3%
Cc1ccc(C(C(=O)NC2CCCCC2)N(C(=O)CCCC(=O)Nc2ccccn2)c2ccc3c(c2)OCCO3)cc1 (stereo not shown)	-3.99%
CCOC(=O)N1CCN(Cc2cn[nH]c2-c2cc3ccccc3o2)CC1	-34.4%
O=C(NCC1CCCO1)c1ccc2c(=O)n(Cc3ccc(Cl)cc3)c(=S)[nH]c2c1 (stereo not shown)	6.02%
CC1(C)N=C(N)NC(Nc2ccccc2Cl)=N1	20.9%
COc1cccc(C2=CC(=O)C[C@H](c3ccc(F)cc3)C2)c1	-14.9%
N#C/C(=N\O)c1nc(-c2ccccc2)cs1	15.9%
O=C(CCCSc1nc2ccccc2[nH]1)NCc1ccccc1Cl	-19.3%
